Legend:
Test in all cases: log2 ratio of Biotin-Ahx-Ub-VS probe labelling (fragment/DMSO); higher = less target engagement (more negative = stronger competition), active = hit call of the paper (q ≤ 0.05, log2 ratio ≤ -1)
Conditions in all cases: compound concentration: 200 uM; treatment time: 3 h
[1] = target: T1, USP42 (UniProt Q9H9J4)
T1 sequence (whole entry): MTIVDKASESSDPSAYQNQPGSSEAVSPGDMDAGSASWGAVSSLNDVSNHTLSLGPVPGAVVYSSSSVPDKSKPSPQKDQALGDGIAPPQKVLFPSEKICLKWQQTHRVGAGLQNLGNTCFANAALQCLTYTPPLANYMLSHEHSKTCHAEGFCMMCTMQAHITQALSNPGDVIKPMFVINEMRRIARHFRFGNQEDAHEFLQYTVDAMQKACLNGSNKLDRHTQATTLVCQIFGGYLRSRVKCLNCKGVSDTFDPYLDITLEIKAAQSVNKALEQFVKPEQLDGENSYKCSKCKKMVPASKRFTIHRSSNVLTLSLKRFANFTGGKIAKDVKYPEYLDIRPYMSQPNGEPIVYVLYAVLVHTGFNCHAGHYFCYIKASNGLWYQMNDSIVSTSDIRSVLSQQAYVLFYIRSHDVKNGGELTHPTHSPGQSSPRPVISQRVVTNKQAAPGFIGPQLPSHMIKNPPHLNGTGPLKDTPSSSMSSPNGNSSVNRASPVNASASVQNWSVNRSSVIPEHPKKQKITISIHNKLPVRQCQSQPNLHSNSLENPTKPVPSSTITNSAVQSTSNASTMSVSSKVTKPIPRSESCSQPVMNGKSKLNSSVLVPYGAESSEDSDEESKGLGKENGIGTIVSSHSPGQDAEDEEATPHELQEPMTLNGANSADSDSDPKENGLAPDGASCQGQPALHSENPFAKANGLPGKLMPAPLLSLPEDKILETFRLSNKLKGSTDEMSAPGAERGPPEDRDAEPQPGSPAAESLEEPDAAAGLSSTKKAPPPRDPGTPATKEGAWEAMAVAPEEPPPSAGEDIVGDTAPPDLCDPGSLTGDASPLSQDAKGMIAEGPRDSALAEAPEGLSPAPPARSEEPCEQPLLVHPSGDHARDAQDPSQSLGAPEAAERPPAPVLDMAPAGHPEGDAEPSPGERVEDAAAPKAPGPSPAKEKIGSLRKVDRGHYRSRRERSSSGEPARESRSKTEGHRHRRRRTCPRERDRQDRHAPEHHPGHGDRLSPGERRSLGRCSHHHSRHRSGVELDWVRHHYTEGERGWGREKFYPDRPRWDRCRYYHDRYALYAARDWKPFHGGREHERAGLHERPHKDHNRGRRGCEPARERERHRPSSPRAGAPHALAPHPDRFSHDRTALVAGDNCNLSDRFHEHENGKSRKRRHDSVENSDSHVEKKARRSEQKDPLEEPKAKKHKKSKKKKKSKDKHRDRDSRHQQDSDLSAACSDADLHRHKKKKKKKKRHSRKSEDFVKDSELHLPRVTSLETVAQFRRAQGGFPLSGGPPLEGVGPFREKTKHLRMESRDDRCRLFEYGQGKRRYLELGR
Outline: (§1)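 Labelling with Biotin-Ahx-Ub-VS (0.5 µM final, 1 h) followed a 3 h triplicate treatment of HEK293T lysate (495 µg per sample, Tris/CHAPS/IGEPAL buffer with protease inhibitors) with fragment at 200 µM or vehicle. Labelled DUBs were NeutrAvidin-enriched, digested with LysC and trypsin, and run by diaPASEF LC-MS/MS. The values, average log2 fragment/vehicle ratios by unpaired t-test, come from global-median-normalised Spectronaut label-free quantities. Proteins with ≥2 unique peptides were used.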

[2] = target: USP46 (UniProt P62068)
Chain of USP46 (P62068 whole entry): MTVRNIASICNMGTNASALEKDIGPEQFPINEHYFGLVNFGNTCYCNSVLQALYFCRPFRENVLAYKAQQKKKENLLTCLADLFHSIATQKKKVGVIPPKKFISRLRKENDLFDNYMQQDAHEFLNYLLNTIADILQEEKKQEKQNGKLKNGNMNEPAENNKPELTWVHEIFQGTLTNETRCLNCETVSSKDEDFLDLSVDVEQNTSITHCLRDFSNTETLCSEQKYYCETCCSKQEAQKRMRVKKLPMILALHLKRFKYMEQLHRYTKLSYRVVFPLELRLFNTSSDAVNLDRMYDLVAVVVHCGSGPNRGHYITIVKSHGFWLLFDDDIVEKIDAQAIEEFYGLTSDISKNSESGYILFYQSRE
Outline: as §1

[3] = target: T2, USP47 (UniProt Q96K76)
T2 sequence (whole entry): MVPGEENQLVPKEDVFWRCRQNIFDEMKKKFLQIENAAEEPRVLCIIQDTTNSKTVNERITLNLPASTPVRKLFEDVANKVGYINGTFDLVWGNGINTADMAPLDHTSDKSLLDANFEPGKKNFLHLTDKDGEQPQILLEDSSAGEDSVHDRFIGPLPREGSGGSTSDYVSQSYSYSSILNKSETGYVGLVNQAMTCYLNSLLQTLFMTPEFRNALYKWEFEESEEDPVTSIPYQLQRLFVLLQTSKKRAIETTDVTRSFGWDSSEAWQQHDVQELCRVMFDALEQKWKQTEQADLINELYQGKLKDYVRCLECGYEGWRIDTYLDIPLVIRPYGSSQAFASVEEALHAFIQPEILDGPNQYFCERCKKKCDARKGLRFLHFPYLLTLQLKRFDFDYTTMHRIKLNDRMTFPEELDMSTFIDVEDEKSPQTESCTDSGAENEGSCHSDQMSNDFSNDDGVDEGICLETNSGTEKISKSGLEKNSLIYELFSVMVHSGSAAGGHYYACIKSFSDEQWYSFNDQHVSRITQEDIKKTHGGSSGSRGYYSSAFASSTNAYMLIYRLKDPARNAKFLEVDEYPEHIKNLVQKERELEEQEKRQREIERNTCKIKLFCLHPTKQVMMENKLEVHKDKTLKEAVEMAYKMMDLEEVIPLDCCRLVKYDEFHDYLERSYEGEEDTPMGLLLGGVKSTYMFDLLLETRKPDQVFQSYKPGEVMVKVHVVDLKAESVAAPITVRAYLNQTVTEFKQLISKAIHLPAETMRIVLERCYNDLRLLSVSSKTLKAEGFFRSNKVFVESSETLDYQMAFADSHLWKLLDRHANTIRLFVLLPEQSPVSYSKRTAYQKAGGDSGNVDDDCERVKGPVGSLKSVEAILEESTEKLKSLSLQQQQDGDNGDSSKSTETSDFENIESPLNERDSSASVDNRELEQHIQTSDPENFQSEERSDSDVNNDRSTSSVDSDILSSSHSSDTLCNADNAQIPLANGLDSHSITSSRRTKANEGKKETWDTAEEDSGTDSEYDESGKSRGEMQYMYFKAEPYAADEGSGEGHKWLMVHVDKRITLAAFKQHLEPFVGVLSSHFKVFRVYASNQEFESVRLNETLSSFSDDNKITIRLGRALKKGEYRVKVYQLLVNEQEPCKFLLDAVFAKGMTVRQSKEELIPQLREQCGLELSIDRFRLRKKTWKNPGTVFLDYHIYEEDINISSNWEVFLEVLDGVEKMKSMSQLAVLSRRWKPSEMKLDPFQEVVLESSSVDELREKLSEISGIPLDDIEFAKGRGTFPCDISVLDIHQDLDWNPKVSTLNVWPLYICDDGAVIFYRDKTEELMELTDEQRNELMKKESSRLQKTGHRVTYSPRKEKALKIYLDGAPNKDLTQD
Outline: as §1

[4] = target: T3, USP48 (UniProt Q86UV5)
T3 sequence (whole entry): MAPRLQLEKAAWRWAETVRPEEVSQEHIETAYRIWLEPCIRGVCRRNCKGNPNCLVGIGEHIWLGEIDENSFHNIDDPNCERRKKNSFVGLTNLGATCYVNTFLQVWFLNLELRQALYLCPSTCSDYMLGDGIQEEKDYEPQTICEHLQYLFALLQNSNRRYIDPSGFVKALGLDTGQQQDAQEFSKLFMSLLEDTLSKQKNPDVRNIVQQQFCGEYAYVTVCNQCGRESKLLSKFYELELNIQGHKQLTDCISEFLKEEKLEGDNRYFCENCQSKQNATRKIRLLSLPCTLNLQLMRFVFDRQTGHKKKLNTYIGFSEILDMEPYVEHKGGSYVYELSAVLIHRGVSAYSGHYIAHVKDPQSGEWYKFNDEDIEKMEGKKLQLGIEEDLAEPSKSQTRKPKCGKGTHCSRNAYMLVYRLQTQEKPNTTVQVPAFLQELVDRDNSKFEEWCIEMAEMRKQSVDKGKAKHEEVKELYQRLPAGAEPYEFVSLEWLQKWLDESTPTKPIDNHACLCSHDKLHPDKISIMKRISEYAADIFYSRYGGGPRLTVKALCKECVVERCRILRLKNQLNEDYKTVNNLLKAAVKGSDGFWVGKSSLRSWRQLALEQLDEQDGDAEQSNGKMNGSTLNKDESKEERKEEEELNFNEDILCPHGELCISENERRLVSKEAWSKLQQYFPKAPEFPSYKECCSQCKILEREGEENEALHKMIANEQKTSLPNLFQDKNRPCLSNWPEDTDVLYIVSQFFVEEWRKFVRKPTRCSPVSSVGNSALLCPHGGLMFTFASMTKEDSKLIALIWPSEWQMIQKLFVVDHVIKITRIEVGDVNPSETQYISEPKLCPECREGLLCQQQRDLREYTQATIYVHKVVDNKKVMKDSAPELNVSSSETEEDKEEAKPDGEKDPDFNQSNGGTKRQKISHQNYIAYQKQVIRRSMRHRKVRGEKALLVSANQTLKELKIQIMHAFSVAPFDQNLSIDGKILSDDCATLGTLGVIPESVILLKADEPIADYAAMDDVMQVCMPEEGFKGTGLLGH
Outline: as §1

[5] = target: T4, USP5 (UniProt P45974)
T4 sequence (whole entry): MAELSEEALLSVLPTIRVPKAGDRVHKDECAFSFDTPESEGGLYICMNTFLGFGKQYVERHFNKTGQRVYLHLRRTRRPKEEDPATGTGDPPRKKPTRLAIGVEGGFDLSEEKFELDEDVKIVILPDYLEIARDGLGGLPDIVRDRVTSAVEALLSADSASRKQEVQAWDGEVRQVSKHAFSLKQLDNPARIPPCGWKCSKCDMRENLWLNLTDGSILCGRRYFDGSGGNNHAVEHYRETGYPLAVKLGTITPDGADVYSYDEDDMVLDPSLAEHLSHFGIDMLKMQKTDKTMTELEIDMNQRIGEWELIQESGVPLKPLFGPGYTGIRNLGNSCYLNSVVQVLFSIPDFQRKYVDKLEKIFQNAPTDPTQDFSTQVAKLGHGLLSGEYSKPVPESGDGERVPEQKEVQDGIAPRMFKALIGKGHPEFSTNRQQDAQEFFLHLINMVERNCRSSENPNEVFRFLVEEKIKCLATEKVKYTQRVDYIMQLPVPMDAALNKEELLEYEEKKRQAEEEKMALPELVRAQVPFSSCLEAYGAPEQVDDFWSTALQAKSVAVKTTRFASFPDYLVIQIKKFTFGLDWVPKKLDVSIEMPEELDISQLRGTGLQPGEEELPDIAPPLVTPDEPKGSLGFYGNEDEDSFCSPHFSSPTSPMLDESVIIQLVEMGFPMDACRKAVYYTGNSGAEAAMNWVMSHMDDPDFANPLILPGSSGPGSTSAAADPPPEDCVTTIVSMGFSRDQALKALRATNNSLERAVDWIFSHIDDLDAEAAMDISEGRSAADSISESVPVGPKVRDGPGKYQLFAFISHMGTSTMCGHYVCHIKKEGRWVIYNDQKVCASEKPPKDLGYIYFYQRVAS
Outline: as §1

[6] = target: USP54 (UniProt Q70EL1)
Chain of USP54 (Q70EL1 whole entry): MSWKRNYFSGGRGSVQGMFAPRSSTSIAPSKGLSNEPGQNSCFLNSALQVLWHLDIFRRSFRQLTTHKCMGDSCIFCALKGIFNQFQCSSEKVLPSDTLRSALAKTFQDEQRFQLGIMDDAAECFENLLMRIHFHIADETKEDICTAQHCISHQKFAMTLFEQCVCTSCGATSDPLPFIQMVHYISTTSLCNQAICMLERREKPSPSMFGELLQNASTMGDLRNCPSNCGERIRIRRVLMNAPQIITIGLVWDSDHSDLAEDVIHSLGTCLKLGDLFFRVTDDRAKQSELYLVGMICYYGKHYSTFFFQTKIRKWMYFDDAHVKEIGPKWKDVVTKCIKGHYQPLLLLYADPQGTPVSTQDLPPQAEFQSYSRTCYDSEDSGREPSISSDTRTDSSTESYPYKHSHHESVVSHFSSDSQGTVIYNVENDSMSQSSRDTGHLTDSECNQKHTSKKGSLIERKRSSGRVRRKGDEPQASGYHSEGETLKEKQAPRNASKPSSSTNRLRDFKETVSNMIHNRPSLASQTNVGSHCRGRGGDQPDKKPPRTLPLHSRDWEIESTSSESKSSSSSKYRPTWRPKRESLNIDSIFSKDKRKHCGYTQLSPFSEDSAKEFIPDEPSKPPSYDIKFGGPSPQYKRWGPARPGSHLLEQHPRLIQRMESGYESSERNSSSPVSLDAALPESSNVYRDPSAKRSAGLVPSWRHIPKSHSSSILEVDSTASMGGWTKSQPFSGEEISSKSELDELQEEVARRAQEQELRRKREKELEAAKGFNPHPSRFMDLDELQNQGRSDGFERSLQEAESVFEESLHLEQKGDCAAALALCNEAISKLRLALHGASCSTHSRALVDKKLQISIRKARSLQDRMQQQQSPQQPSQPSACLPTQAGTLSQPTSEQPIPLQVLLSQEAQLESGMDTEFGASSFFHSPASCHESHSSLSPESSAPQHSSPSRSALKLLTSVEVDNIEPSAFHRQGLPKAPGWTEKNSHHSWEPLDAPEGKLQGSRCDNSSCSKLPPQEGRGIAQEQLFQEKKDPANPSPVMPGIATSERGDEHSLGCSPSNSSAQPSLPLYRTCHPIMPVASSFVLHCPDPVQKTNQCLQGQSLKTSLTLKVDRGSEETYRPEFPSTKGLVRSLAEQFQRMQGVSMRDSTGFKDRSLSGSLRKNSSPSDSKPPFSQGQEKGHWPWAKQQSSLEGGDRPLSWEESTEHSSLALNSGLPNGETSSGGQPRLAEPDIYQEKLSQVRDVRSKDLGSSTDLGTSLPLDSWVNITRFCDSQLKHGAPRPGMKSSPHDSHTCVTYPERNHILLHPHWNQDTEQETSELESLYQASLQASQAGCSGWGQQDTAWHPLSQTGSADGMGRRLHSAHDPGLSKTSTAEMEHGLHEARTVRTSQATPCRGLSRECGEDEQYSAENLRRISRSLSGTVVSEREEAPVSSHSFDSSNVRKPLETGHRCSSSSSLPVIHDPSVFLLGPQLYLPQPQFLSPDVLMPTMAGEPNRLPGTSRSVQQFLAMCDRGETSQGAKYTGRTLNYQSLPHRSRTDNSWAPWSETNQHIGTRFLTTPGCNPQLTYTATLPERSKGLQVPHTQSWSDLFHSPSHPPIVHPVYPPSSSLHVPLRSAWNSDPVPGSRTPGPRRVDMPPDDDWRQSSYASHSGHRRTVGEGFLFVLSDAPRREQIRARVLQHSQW
Outline: as §1

[7] = target: USP7 (UniProt Q93009)
Outline: as §1

[8] = target: T5, USP8 (UniProt P40818)
T5 sequence (whole entry): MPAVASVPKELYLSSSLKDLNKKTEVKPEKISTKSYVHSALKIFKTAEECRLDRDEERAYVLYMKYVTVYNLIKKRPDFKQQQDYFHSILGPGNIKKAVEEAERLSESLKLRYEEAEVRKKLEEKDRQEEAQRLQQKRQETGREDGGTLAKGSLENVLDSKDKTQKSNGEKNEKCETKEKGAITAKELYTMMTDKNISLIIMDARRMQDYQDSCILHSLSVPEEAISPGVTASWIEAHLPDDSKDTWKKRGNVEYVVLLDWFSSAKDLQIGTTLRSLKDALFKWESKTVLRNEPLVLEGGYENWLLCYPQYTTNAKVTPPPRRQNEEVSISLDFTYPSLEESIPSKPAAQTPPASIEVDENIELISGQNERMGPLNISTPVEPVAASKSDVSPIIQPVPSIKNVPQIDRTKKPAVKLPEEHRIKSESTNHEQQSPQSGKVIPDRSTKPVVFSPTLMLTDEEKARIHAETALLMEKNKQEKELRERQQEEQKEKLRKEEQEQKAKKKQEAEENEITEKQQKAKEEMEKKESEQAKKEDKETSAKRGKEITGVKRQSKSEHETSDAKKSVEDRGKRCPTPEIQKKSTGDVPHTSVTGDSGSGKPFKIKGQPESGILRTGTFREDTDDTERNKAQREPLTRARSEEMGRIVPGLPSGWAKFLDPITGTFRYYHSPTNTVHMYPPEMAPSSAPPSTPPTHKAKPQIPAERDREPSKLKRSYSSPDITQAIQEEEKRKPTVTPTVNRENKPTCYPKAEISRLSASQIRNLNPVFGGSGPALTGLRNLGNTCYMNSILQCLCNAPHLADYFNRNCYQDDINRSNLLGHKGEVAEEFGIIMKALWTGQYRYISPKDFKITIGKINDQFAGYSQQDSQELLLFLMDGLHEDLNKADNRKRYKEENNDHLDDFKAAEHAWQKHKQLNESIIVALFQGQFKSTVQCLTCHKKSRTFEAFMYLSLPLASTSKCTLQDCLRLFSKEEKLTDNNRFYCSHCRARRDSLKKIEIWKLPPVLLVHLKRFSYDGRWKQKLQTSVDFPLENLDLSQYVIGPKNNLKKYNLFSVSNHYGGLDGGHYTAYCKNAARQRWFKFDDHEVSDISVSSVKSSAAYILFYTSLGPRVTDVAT
Outline: as §1

[9] = target: USP9X (UniProt Q93008)
Chain of USP9X (Q93008 whole entry): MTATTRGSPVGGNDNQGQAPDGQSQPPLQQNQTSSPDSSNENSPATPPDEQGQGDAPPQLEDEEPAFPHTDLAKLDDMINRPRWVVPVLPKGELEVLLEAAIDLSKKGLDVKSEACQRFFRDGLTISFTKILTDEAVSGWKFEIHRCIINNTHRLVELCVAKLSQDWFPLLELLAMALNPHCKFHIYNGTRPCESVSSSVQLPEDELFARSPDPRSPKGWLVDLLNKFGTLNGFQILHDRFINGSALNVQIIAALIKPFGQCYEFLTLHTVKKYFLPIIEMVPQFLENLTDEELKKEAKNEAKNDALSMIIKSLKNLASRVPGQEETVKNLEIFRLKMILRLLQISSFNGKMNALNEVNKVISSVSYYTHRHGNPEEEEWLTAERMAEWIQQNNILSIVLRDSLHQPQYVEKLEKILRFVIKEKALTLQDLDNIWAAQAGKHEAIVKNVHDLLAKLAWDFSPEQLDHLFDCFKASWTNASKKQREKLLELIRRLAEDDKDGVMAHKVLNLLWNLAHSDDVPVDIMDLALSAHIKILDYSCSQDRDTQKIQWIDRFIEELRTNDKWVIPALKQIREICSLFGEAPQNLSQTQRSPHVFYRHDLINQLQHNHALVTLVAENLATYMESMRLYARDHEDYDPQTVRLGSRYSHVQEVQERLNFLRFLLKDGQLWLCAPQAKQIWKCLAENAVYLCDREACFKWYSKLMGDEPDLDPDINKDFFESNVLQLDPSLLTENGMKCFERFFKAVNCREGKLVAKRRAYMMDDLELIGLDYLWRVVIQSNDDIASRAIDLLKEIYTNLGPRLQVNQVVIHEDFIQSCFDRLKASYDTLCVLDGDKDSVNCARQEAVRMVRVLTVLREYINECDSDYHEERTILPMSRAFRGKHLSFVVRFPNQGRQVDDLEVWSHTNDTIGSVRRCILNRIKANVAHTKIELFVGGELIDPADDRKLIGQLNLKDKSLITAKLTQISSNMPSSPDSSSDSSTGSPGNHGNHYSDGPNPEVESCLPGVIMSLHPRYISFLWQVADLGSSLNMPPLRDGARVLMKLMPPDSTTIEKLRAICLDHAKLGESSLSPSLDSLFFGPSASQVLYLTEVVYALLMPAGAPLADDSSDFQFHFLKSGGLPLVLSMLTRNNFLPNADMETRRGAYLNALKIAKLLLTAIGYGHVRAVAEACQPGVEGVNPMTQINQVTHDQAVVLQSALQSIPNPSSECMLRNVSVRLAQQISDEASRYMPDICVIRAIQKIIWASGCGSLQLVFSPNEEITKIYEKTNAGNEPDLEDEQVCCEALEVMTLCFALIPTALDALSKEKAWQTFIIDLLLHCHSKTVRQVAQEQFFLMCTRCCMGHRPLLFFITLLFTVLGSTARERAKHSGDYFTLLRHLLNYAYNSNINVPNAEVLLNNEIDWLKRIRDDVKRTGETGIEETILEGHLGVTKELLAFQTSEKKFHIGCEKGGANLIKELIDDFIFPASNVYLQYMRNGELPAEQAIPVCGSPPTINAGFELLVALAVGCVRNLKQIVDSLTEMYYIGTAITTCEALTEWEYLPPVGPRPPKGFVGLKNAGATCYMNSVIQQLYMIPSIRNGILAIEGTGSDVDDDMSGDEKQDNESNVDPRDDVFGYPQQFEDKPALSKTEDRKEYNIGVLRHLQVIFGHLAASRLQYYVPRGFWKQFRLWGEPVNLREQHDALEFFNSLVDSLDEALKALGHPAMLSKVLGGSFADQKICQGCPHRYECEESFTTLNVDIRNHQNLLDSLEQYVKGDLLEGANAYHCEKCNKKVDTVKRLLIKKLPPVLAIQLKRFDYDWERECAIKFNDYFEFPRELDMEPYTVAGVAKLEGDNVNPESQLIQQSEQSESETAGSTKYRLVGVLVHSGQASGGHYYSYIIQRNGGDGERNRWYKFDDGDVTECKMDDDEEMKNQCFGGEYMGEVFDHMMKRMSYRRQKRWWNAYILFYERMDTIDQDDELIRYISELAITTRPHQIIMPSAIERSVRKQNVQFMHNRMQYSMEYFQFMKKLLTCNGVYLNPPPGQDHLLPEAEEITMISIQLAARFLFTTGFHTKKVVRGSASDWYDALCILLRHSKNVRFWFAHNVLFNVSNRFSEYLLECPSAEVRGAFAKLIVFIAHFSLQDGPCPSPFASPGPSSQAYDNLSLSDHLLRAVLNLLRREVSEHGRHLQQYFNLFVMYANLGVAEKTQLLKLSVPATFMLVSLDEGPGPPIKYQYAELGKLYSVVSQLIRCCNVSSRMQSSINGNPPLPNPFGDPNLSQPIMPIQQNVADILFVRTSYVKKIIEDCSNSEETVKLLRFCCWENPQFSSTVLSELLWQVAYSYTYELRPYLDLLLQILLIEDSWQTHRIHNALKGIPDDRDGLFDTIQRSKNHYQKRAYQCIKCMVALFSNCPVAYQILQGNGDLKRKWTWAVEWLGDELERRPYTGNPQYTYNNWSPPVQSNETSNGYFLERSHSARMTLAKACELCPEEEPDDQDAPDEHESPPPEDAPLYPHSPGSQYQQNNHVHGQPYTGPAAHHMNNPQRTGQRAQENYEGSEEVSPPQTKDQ
Outline: as §1

[10] = target: UniProt O00487
Chain of UniProt O00487 (O00487 whole entry): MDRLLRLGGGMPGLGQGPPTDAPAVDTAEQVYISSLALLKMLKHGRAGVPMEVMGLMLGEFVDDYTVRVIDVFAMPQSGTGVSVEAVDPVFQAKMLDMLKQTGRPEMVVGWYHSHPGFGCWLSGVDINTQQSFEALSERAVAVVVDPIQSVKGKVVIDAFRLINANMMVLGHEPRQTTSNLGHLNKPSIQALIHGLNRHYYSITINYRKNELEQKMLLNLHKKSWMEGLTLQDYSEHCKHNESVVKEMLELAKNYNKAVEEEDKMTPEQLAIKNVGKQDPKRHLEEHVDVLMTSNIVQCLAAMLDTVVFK
Outline: as §1

Measured: log2 ratio of Biotin-Ahx-Ub-VS probe labelling

COc1cc(Cl)c(C)cc1NC(=O)CCl
inactive: [1] -0.591 | [2] -0.0884 | [3] -0.965 | [4] -0.36 | [5] -0.267 | [6] 0.718 | [7] -0.373 | [8] -0.251 | [9] -0.645 | [10] -0.246

From the supplement of paper PMC11732987, “Enantioselective OTUD7B fragment discovery through chemoproteomics screening and high-throughput optimisation” (Communications Chemistry, 2025)
